# Rows were chosen to be rich in hits. Some 5.7% of all compounds tested hit in one or more screens of this group.
# MKP-1 inh = blocks human MKP-1 phosphatase activity. P28562. 0.15% of 65,000 active. recombinant MKP-1, OMFP hydrolysis fluorescence. inhibition, %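 (compounds tested at a single concentration somewhere between 10 and 100 µM)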. AID 374;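 active means inhibition above about 50%, limit read from the data; inconclusive means inhibition over screen mean plus 3 SD, below that limit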
# Target sequence (P28562 whole entry, looked up): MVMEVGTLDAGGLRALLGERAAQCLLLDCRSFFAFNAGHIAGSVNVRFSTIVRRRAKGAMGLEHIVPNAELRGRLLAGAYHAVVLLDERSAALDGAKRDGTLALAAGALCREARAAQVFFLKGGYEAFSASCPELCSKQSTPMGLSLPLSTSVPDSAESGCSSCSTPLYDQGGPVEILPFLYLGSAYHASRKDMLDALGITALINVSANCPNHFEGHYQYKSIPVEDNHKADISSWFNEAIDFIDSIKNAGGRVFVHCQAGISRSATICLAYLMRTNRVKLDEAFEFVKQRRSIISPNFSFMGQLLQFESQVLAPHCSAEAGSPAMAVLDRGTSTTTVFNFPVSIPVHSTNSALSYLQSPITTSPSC
# Hsp90 block = displaces geldanamycin probe from tumor Hsp90. P07900. NCI-N417 lysate Hsp90, Cy3B-geldanamycin FP displacement. inhibition, % at 30 µM. 0.35% of 64,000 active. AID 429;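 active means inhibition above 50%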
# Cdc25B block = human M-phase inducer phosphatase 2 inhibition. 0.1% of 65,000 active. recombinant Cdc25B, OMFP fluorescence Ex485/Em525. AID 368. inhibition, %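 (compounds tested at 10 µM final in the well)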; in the data active means inhibition above about 50%
# Autofluor 339 = intrinsic fluorescence of library compounds, ex339/em460 – biochemical, MLSMR library, data from DPM-DC assay, artefact control, profiling panel; compound autofluorescence, ex339/em460 nm, NADH buffer; active compounds read high; 1 = no-compound wells, NADH background; fluorescence fold increase at 10 µM; 5.5% of 65,000 active; AID 709;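 active means at 10 µM, mean starting fluorescence two-fold or more over control wells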;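 further: signal is the first read of a kinetic run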
# NADH enzymes = inhibitors of enzymes used to reach an NAD/NADH endpoint. coupled PK/LDH NADH assays, four targets. IC50, µM (highest dose often 10 µM). 0.02% of 65,000 active. AID 774;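 active means single-dose screening hits from any of four coupled enzyme assays that gave an IC50 when retested across doses; inconclusive means no clear call, values can overlap the other calls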;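 further: the DPM-DC format reads NADH fluorescence rather than 340 nm absorbance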
# Abs 340nm = compound absorbs light at 340 nm; 65,000 tested, under 10 active; compound absorbance at 340 nm, fold over control; fold change at 10 µM;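 active means at 10 µM dose, initial 340 nm absorbance at least 2 fold that of control wells; inactive means change under 2 fold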;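 further: initial absorbance extrapolated from kinetic A340 decline of NADH oxidation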
# Numbers stand for hits; n = inactive; u = inconclusive; x = no result shown.
SMILES,MKP-1 inh,Hsp90 block,Cdc25B block,Autofluor 339,NADH enzymes,Abs 340nm
Cn1c(=O)c2ncn(CC(=O)Nc3ccc4oc(-c5cccc6ccccc56)nc4c3)c2n(C)c1=O,n,n,n,3.7,n,n
O=C1CCCC2=C1C(c1cccs1)n1nc(SCc3ccccc3F)nc1N2 (configuration not stated),n,n,n,2.2,n,n
COCCNC(=O)c1cc2c(=O)n3cccc(C)c3nc2n1C,n,n,n,2.08,n,n
CCCCCCC(=O)N1CCN(c2cc3c(cc2F)c(=O)c(C(=O)O)cn3CC)CC1,n,n,n,n,n,n
COc1cccc(N2CCN(C(=O)CCn3c(=S)[nH]c4cc5c(cc4c3=O)OCO5)CC2)c1,n,n,n,n,n,n
COc1ccc2nc(C)cc(NN=Cc3cccnc3)c2c1,x,n,x,x,x,x
O=C(NC1CC1)c1cc2c(s1)-c1ccccc1OC2,n,n,n,2.1,n,n
O=C(c1ccco1)N1CCN(C(=O)c2cc3c(s2)-c2ccccc2OC3)CC1,n,n,n,2.4,n,n
CCOc1ccc(C2C(C(=O)OC)=CN(CCOC)C=C2C(=O)OC)cc1,n,n,n,2.5,n,n
O=C(NCc1cccs1)c1cc2c(s1)-c1ccccc1OC2,n,n,n,2.4,n,n
Clc1ccc(OCc2nn3c(C4CCCCC4)nnc3s2)cc1,n,n,n,n,n,n
CC(C)n1c2ccccc2c2nc3ccccc3nc21,n,n,n,2.7,n,n
Cc1nnsc1-c1nc2ccccc2[nH]1,n,n,n,4.9,n,n
Cc1cc(C)c2c(n1)nn1c(N3CCN(c4ccccc4)CC3)cc(C)nc21,n,n,n,3.2,n,n
CCc1cc(=O)oc2c(C)c(O)c(CN3CCCCC3)cc12,n,n,n,3.9,n,n
CCOC(=O)c1cn(CC)c2cc(N3CCCCC3)c(F)cc2c1=O,n,n,n,n,n,n
CC1CCN(CCCNC(=O)c2n[nH]c(=O)c3ccccc23)CC1,n,n,n,n,n,n
Cc1cccc(S(=O)(=O)c2c(N)n(Cc3ccco3)c3nc4ccccc4nc23)c1,n,n,n,3.9,n,n
O=C(NC1(C(F)(F)F)C(=O)Nc2c1c(=O)[nH]c(=O)n2Cc1ccco1)C1CCCCC1 (configuration not stated),n,n,n,n,n,n
COc1cccc(NC(=O)c2oc3ccccc3c2NC(=O)c2ccc3c(c2)OCO3)c1,n,n,n,2.6,n,n
Cc1csc2ncc(C(=O)Nc3ccon3)c(=O)n12,n,n,n,4.8,n,n
CNc1oc(-c2cccc3ccccc23)nc1C#N,n,n,n,3.7,n,n
Cc1cc(C)c2c(n1)nn1c(NCCOCCO)cc(C)nc21,n,n,n,3.9,n,n
CCc1ccccc1N(CC(=O)N1CCN(c2ccccc2)CC1)S(C)(=O)=O,n,n,n,n,n,n
Cc1ccc(-c2nc3ccccc3[nH]2)s1,n,n,n,2.5,n,n
SMILES,MKP-1 inh,Hsp90 block,Cdc25B block,Autofluor 339,NADH enzymes,Abs 340nm
O=C(Nc1ccc(OC(F)(F)F)cc1)C1CCCN(S(=O)(=O)c2cccnc2)C1 (configuration not stated),n,n,n,n,n,n
CCn1c(=O)c2cc(C(=O)N3CCN(C(=O)c4ccco4)CC3)sc2c2ccccc21,n,n,n,2.1,n,n
COc1ccc(-c2nc3oc4cc(OC)ccc4c(=O)c3c(=O)n2Cc2ccco2)cc1,n,n,n,3.9,n,n
N#Cc1ccc(-c2ccco2)nc1SCc1ccccc1,n,n,n,2.1,n,n
CC1CCN(CCCNC(=O)c2coc3nc4ccccc4nc23)CC1,n,n,n,3.4,n,n
COc1ccc(Nc2nc(C)cc(C)c2C(N)=O)c(OC)c1,n,n,n,n,n,n
CCCC(=O)Nc1ccc(-c2nc3cc(C)c(C)cc3o2)c(O)c1,n,n,n,2.2,n,n
O=c1oc2ccc3ccccc3c2cc1-c1nnc(-c2ccccc2)o1,n,n,n,4.3,n,n
COC(=O)CSc1nc(N2CCOCC2)c2c(c1C#N)CC(C)(C)N(C)C2,n,n,n,2.1,n,n
N#Cc1nc(Cc2cccc3ccccc23)oc1NCc1ccc(F)cc1,n,n,n,n,n,n
Oc1cc(O)cc(/C=C/c2ccc(O)c(O)c2)c1,x,108,x,x,x,x
Cc1nc2nc(-c3ccccc3)cn2nc1C,n,x,n,2.2,n,n
CCC(=O)Nc1nonc1-c1nc2ccccc2n1Cc1ccc(Cl)c(Cl)c1,n,n,n,2.2,n,n
Cc1c(O)c(CN2CCCC2)cc2c1oc(=O)c1ccccc12,n,n,n,n,n,n
O=C(CN(C(=O)CSc1nnc(COc2ccccc2)o1)c1ccc(F)cc1)NC1CCCCC1,n,n,n,n,n,n
COc1ccc(Cn2c3nc4ccccc4nc3c3c(=O)n(Cc4ccco4)cnc32)cc1,n,n,n,n,n,n
N#Cc1nc(-c2cccs2)oc1NCc1ccc2c(c1)OCO2,n,n,n,2.4,n,n
Cc1cc2oc(=O)cc(Cn3ccnc3)c2cc1C,n,n,n,n,n,n
Cc1ccc2cccc(SCC(=O)NCc3ccco3)c2n1,n,n,n,3.9,n,n
CC(C)(C)NC(=O)c1ccc2c(c1)C(=O)N(C1CCCCC1)C2=O,n,n,n,n,n,n
Nc1ccc2nc(-c3ccc(Cl)cc3)[nH]c2c1,n,n,n,2.1,n,n
COC(=O)c1ccc(Cn2cnc3c(cnn3-c3ccc(Cl)cc3)c2=O)o1,n,n,n,n,n,n
CCCOc1ccc(-c2nc(C#N)c(N3CCN(CC)CC3)o2)cc1,n,n,n,3.4,n,n
COc1ccc(CCn2c(=N)c(C(=O)NCc3ccco3)cc3c(=O)n4ccccc4nc32)cc1OC,n,n,n,n,n,n
Nc1ccc(-c2nc3c(Cl)c(N)ccc3[nH]2)cc1,n,n,n,3.6,n,n
CCOC(=O)C(NCc1ccccc1OC)(NC(C)=O)C(F)(F)F (configuration not stated),n,n,n,n,n,n
Nc1nc(OCC(F)(F)F)cc(Oc2ccccc2F)n1,n,n,n,n,n,n
CCCc1cc(=O)oc2cc(C)c3c(C)coc3c12,n,n,n,2.1,n,n
CCCC(=O)Nc1ccc2oc(-c3ccc(OC)c(Br)c3)nc2c1,n,n,n,3.7,n,n
COc1ccc(NCc2cc3cc(OC)ccc3[nH]c2=O)cc1,n,88,n,n,n,n
